Inconclusive results are not listed. Activity calls are given as the source filed them. Unless noted, the call rests on the fitted dose curve.

These results are taken from PubChem BioAssay (NCATS).

Test [1] is described as follows: qHTS for Inhibitors of the Functional Ribonucleoprotein Complex (vRNP) of Lassa (LASV) Arenavirus: LASV Primary Screen - GLuc reporter signal (AID 1347082; calls by dose curve; tested in HEK293 reporter line; further: on the % scale 0 is the no-effect control and ±100 the full control effect; nearly all actives have a fitted effect of over 60% in size). For orientation: qHTS replaces the single test concentration by a dilution series.
The nature of test [2]: qHTS for Inhibitors of the Functional Ribonucleoprotein Complex (vRNP) of Lassa (LASV) Arenavirus: Viability assay - alamar blue signal for LASV Primary Screen (AID 1347083; calls by dose curve; tested in HEK293 reporter line; further: nearly all actives have a fitted effect of over 80% in size; further: potency means the concentration at half of the fitted maximal effect).
Test [3] in a line: qHTS for Inhibitors of the Functional Ribonucleoprotein Complex (vRNP) of Lymphocytic Choriomeningitis Arenaviruses (LCMV): Viability assay - alamar blue signal for LCMV Primary Screen (AID 1347085; calls by dose curve; tested in HEK293 reporter line; further: nearly all actives have a fitted effect of over 80% in size; further: potency means the concentration at half of the fitted maximal effect).
The target of test [4] is Nucleoprotein (Lymphocytic choriomeningitis virus (strain Armstrong)) (UniProt P09992). Briefly: qHTS for Inhibitors of the Functional Ribonucleoprotein Complex (vRNP) of Lymphocytic Choriomeningitis Arenaviruses (LCMV): LCMV Primary Screen - GLuc reporter signal (AID 1347086). Further: on the % scale 0 is the no-effect control and ±100 the full control effect; nearly all actives have a fitted effect of over 70% in size.
Chain of Nucleoprotein (Lymphocytic choriomeningitis virus (strain Armstrong)) (P09992 whole entry, looked up): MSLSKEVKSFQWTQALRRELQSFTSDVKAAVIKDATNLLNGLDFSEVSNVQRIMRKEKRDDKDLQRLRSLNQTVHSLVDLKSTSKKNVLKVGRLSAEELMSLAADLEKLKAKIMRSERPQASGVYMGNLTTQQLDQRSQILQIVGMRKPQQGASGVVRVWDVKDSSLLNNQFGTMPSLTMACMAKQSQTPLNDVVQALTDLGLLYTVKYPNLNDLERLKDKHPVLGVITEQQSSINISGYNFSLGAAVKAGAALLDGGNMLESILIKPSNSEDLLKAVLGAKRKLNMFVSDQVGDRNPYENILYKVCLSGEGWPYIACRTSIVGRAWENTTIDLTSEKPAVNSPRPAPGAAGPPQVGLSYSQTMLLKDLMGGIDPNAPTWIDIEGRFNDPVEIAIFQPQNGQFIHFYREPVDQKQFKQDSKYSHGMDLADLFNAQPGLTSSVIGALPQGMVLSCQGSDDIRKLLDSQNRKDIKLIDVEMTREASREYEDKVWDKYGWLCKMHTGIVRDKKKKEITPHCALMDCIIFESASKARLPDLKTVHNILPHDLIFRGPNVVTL
A short description of test [5]: Cytotoxicity counterscreen for inhibitors of SARS-CoV-2 cell entry (AID 1645845). Further: nearly all actives have a fitted effect of over 50% in size. On activity change, negative = cytotoxicity: on the % scale 0 is the no-effect control and ±100 the full control effect. The procedure, abridged:
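ATP-content luminescence (ATPLite 1step, 15 min RT) read after 48 h compound exposure of Expi293F cells stably expressing human ACE2; normalized to cells-only wells and media-only wells.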
In general terms: The purpose of a counterscreen is to sort out artefacts and off-target activity.

The nature of test [6]: Primary qHTS to identify inhibitors of SARS-CoV-2 cell entry (AID 1645846). Further: nearly all actives have a fitted effect of over 45% in size. The note with it: activity change, negative = inhibition: at 57.1 µM (top of the series) unless noted. The procedure, abridged: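 Data are normalized to wells receiving SARS-CoV-2-S pseudoparticles and those given bald particles. Entry signal was luciferase luminescence in stable hACE2 Expi293F cells, 48 hr post-infection, after 1 hr compound pretreatment.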

Test [7] in a line: VSVG counterscreen qHTS to identify inhibitors of SARS-CoV-2 cell entry (AID 1645847). Further: nearly all actives have a fitted effect of over 65% in size. Further: potency means the concentration at half of the fitted maximal effect. On activity change, negative = inhibition: on the % scale 0 is the no-effect control and ±100 the full control effect. The gist of the method:
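Counterscreen using VSV-G (not spike) pseudotyped MLV particles on ACE2-expressing Expi293F cells after 1 h compound preincubation; infection ran 48 h at 37 °C. Data normalized to VSV-G PP and bald-PP wells.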

A short description of test [8]: qHTS profiling of the MIPE4 collection as inhibitors of Plasmodium falciparum (3D7) proliferation (AID 743344; call rule not given here;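 further: scaled between DMSO vehicle wells and 0.29 µM artemisinin as full inhibition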). The note with it: P. falciparum 3D7 in erythrocytes, SYBR Green DNA fluorescence, 72 h; at 28.5 µM (top of the series) unless noted. The procedure, abridged: (§1)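 Parasite DNA was quantified by SYBR Green I fluorescence (ex 485, em 535 nm) after overnight lysis in saponin/Triton buffer at room temperature. Cultures at 0.3% parasitemia and 2.5% hematocrit were first exposed to compound for 72 h at 37 C; signals were normalised to artemisinin (0.29 uM) and vehicle wells.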

The nature of test [9]: qHTS profiling of the MIPE4 collection as inhibitors of Plasmodium falciparum (DD2) proliferation (AID 743345; call rule not given here). The note with it: P. falciparum Dd2 in erythrocytes, SYBR Green DNA, 72 h; at 28.5 µM (top of the series) unless noted. The procedure, abridged: as §1
Test [10] can be described thus: qHTS profiling of the MIPE4 collection as inhibitors of Plasmodium falciparum (DD2) proliferation (Rep 2) (AID 743346; call rule not given here). The note with it: P. falciparum Dd2 in erythrocytes, SYBR Green DNA, 72 h; at 28.5 µM (top of the series) unless noted. The procedure, abridged: as §1
In test [11] the target is Alpha-galactosidase (Coffea arabica) (UniProt Q42656). Briefly: Counterscreen for Glucocerebrosidase Inhibitors: qHTS Assay for Coffee Bean alpha-Galactosidase at pH 4.5 (AID 957; active means well fitted curve in the direction sought with a large enough effect; an effect the other way counts as inactive or inconclusive;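 further: plate controls were enzyme alone for no effect and no enzyme for full effect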). The procedure, abridged: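 Enzyme is added first (2 nM final), then compounds titrated from 0.7 nM to 77 uM, then 80 uM 4-methylumbelliferyl alpha-D-galactopyranoside; after 20 min at room temperature a pH 10 NaOH/glycine stop precedes fluorescence reading at 365/440 nm.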
Chain of Alpha-galactosidase (Coffea arabica) (Q42656 whole entry, looked up): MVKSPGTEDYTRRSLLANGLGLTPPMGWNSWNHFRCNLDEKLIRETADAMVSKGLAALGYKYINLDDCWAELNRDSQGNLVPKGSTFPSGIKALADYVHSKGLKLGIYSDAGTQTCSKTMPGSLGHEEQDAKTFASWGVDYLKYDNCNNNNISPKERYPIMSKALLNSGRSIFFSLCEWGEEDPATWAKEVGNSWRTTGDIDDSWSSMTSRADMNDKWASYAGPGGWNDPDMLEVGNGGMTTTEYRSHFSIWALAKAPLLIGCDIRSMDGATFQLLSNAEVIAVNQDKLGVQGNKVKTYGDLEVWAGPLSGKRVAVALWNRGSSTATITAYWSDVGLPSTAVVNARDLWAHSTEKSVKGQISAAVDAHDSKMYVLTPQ

Test [12] shares this target. Briefly: Counterscreen for Glucocerebrosidase Inhibitors: qHTS Assay for Coffee Bean alpha-Galactosidase at pH 5.9 (AID 998; active means well fitted curve in the direction sought with a large enough effect; an effect the other way counts as inactive or inconclusive;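 further: plate controls were uninhibited enzyme for no effect and no-enzyme basal signal for full effect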). The procedure, abridged:
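Fluorogenic 4-MU substrate hydrolysis, 80 uM substrate and 2 nM coffee bean alpha-galactosidase, pH 5.9 citrate buffer, 20 min at room temperature, then NaOH/glycine stop. Titration 0.7 nM–77 uM, normalized to no-enzyme and enzyme controls, AC50 via Hill equation.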

Test [13] can be described thus: Inducers of the Endoplasmic Reticulum Stress Response (ERSR) in human glioma: Validation (AID 504836; active means well fitted curve in the direction sought with a large enough effect; an effect the other way counts as inactive or inconclusive; further: 0% is about no effect). The gist of the method:
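ERSR induction read as luciferase luminescence (Bright-Glo, 10 min at room temperature) in stably transfected human U87-MG glioma cells exposed to compounds for 16 h, using GRP78 as sensor.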

The target of test [14] is Estrogen receptor (Homo sapiens) (UniProt P03372). Put plainly: qHTS assay for small molecule agonists of estrogen receptor alpha signaling (AID 588514). Further: potency means the concentration at half of the fitted maximal effect; nearly all actives have a fitted effect of over 70% in size. The procedure, abridged:
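Efficacy is expressed against 20 nM 17-beta-estradiol (100%) and DMSO basal (0%); EC50 from Hill equation. Assay: beta-lactamase reporter in ER-alpha-UAS-bla HEK 293 cells, 18 h compound incubation, CCF4 detection.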

In test [15] the target is Bile acid receptor (Homo sapiens) (UniProt Q96RI1). Put plainly: qHTS assay for small molecule agonists of farnesoid X receptor signaling (AID 588527).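 Further: 0% = vehicle basal and 100% = reference agonist.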 Particulars: HEK293T FXR-UAS-bla, beta-lactamase ratio, 16 h; activation: stronger effect = higher value. The procedure, abridged: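 FXR-UAS-bla HEK293T cells (10% dialyzed FBS) preincubated 5-7 h at 37 C, then compounds at up to 92 uM for 16 h at 37 C. CCF4 beta-lactamase read-out after 2 h RT. Normalized to chenodeoxycholic acid (100 uM) and DMSO; Hill fit gave EC50 and efficacy.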
Chain of Bile acid receptor (Homo sapiens) (Q96RI1 whole entry, looked up): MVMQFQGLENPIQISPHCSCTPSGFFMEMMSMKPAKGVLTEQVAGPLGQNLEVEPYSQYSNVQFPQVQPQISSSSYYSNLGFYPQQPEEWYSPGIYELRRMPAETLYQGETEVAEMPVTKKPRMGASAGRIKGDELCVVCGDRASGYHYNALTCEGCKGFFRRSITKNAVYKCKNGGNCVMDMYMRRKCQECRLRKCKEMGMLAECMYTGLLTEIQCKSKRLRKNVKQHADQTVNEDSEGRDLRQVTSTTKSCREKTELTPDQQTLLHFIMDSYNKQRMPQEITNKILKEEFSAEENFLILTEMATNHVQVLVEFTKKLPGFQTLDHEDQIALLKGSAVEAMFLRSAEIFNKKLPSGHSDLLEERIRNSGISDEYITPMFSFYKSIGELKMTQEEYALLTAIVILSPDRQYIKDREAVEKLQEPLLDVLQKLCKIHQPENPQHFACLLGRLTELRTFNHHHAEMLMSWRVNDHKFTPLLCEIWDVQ

A short description of test [16]: qHTS assay for small molecule agonists of the antioxidant response element (ARE) signaling pathway (AID 651741; active means well fitted activation curve with a large enough effect in the signal ratio; the % refers to the signal ratio; further: potency means the concentration at half of the fitted maximal effect). The procedure, abridged: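 Beta-lactamase reporter under ARE control in HepG2 cells, 2,000 per well, was induced by 16 h compound treatment at 37 C. Read-out was fluorescence from LiveBLAzer B/G FRET substrate after 2 h at room temperature.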
The target of test [17] is Cytochrome P450 3A4 (Homo sapiens) (UniProt P08684). Put plainly: qHTS Assay for Activators of Cytochrome P450 3A4 (AID 885; active means well fitted curve in the direction sought with a large enough effect; an effect the other way counts as inactive or inconclusive; further: nearly all actives have a fitted effect of over 65% in size). The gist of the method: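 Human CYP3A4 dealkylates Luciferin-PPXE to luciferin, which luciferase detection converts to light. Substrate was at its KM (25uM), buffer 200mM KPO4, reaction 60 min at RT.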
Chain of Cytochrome P450 3A4 (Homo sapiens) (P08684 whole entry, looked up): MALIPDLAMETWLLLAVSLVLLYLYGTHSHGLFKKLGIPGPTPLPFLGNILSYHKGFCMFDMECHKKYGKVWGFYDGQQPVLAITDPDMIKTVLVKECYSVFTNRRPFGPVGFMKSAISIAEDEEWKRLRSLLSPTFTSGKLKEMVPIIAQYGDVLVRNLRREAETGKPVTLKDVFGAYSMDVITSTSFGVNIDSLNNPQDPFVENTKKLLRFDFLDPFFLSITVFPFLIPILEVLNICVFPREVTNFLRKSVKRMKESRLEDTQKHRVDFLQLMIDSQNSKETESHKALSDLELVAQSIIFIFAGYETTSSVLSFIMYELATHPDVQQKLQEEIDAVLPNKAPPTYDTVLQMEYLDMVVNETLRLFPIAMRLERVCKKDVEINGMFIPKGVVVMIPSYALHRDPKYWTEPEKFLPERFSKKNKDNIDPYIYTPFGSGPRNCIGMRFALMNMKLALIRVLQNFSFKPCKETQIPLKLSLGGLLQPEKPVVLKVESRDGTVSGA
Test [18] has as its target Cytochrome P450 2C19 (Homo sapiens) (UniProt P33261). Briefly: qHTS Assay for Inhibitors and Substrates of Cytochrome P450 2C19 (AID 899; active means well fitted curve in the direction sought with a large enough effect; an effect the other way counts as inactive or inconclusive; further: potency means the concentration at half of the fitted maximal effect; nearly all actives have a fitted effect of over 60% in size). The gist of the method:
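Luminescence readout of luciferin formed from 10uM Luciferin-H EGE (KM level) by 5 nM CYP2C19 in 50mM KPO4. 60 min NADPH-driven reaction at 37C after 10 min compound preincubation; data scaled to 57uM ketoconazole inhibition.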

Chain of Estrogen receptor (Homo sapiens) (P03372 whole entry, looked up): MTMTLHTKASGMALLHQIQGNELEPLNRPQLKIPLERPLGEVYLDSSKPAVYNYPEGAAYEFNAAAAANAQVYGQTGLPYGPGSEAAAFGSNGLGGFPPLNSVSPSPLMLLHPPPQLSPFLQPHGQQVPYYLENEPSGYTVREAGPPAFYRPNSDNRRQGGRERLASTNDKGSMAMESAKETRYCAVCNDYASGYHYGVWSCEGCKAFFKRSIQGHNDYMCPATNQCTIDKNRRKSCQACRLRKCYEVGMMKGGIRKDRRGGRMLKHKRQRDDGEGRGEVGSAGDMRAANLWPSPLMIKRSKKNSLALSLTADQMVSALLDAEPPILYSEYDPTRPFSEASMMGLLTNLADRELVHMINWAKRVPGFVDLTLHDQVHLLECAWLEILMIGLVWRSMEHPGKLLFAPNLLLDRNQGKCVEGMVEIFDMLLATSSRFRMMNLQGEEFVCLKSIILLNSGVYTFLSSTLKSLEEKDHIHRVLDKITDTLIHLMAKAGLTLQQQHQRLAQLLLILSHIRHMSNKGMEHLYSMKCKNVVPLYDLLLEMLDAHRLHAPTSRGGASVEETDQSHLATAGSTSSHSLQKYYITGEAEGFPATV
Chain of Cytochrome P450 2C19 (Homo sapiens) (P33261 whole entry, looked up): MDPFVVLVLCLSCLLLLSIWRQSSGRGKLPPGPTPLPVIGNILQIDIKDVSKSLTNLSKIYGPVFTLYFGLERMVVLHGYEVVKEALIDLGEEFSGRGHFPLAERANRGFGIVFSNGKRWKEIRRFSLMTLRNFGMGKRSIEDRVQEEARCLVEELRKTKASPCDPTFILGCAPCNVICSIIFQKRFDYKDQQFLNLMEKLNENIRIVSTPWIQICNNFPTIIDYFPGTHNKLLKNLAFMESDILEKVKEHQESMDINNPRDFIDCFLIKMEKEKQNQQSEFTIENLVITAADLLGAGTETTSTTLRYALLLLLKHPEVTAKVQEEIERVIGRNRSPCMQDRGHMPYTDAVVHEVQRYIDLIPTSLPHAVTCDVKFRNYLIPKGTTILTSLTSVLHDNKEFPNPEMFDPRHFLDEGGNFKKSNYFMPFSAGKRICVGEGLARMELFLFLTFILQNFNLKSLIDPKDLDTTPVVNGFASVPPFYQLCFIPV

With `O=C(NCCCCN1CCOCC1)c1cc2ccccc2o1`, the Potency entry in test [1], in test [2], in [3], in [4], in test [5] and in test [6] was “inactive” each time. Besides, the Potency entry in test [7] is “inactive”.
With `COC1CCC(N(C(=O)C2CCC(C)CC2)c2cc(C3=CCCCC3)sc2C(=O)O)CC1` (configuration not stated), the parasite growth, % of DMSO control in [8] was 31.6%. Further, the parasite growth remaining, % of DMSO control (lower = more inhibition) in [9] amounted to 61.5%. In test [10], this molecule displayed a parasite growth, % of control (lower = inhibition) of 44.7%. The Potency result in test [1], in [2], in test [3], in [4] and in test [5] was “inactive” each time. Moreover, in test [6], the activity change, negative = inhibition came out at 1.37%.
Turning to `COc1cccc(-c2cc(=O)c3ccccc3o2)c1N`, the result in [11], in test [12] and in [13] was inactive. The Potency result in test [1], in [2], in test [3], in [4], in test [5] and in test [6] was “inactive” in each case.
Consider `Cc1cnc(CNC(=O)c2c(=O)c3ccc(N4CCCN(C)CC4)nc3n3c2sc2ccccc23)cn1`, for which the Potency entry in test [1] and in test [4] was “inactive” in each case. Moreover, the Potency in [2] was 15 µM (active); in test [3] it was 8.41 µM (active); in test [7], 3.12 µM (active). For the same molecule, the activity change, negative = cytotoxicity in test [5] is -25.6% [at 11.3 µM] (inactive).
`CCNC(=O)[C@H]1O[C@@H](n2cnc3c(N)nc(NCCc4ccc(CCC(=O)O)cc4)nc32)[C@H](O)[C@@H]1O`: the molecule was classed as inactive in test [13]. For the same molecule, the Potency entry in test [1], in test [2], in test [3], in test [4], in test [5] and in test [6] was “inactive” each time.
`O=C(Nc1ccccc1Br)N[C@@H]1CCN(c2ccc(C(F)(F)F)cn2)C1`: the Potency entry in [1], in test [2], in test [3], in test [4] and in [5] was “inactive” throughout. Besides, in [6], the activity change, negative = inhibition is -27.3%.
As for `CCCCC(C)(C)[C@H](O)C=C[C@H]1[C@H](O)CC(=O)[C@H]1CC=CCCCC(=O)O`, the Potency entry in test [1], in [2], in [3], in test [4] and in test [5] was “inactive” each time. The activity change, negative = inhibition in test [6] was -55.7%. The Potency in test [7] was 19.2 µM (active).
For the molecule `O=C1c2cccc(O)c2C(=O)c2c(O)cc(CO)cc21`, the Potency is 20 µM (active) in [14] and 12.2 µM (active) in [16]. Besides, the activation in [15] is 4.08% (inactive). This molecule also gave a parasite growth, % of DMSO control in test [8] of 321%. This molecule also came in with a parasite growth remaining, % of DMSO control (lower = more inhibition) in test [9] of 99.1%. This molecule also had a parasite growth, % of control (lower = inhibition) in [10] of 97.1%. The Potency result in [1], in test [2], in [3], in test [4] and in test [5] was “inactive” throughout. The activity change, negative = inhibition in [6] is -12.6%.
As for `O=C1NC(=O)/C(=C/c2ccc(-c3ccc(F)cc3O)o2)S1`, in test [13], the result was inactive. The Potency result in [1], in test [2], in test [3], in test [4], in test [5] and in test [6] was “inactive” in each case.
For `O=c1c(O)c(-c2cc(O)c(O)c(O)c2)oc2cc(O)cc(O)c12`, the Potency result in test [17], in test [1], in test [2], in test [3], in test [4] and in test [5] was “inactive” in each case. Besides, in [6], the Potency result was “inactive”. Also, in [18], the Potency is 10 µM (active). For the same molecule, the call in [11], in test [12] and in test [13] was inactive.
Regarding `NCc1c[nH]c(=S)n1[C@H]1CCc2c(F)cc(F)cc2C1`, the Potency entry in test [1], in test [2], in test [3], in [4] and in test [5] was “inactive” each time. Moreover, in test [6], the activity change, negative = inhibition was -19.7%.
